Test results from PubChem BioAssay (Tox21).
Values without a mark were called inactive. Records with an inconclusive call do not appear. Entries that show only a call come without a potency. Active and inactive are the calls of the source. Unless noted, the call rests on the fitted dose curve; in most records, active means well fitted curve in the direction sought with a large enough effect in the repeat runs; inconclusive means weak or mixed curves; inactive means no such curve, though single readings can be large; an effect the other way counts as inactive or inconclusive.

How the values were obtained:
[1] = qHTS assay to identify small molecule antagonists of the estrogen related receptor (ERR) signaling pathway from Tox21 library - cell viability counter screen (AID 1224834); further: nearly all actives have a fitted effect of over 30% in size; further: potency means the concentration at half of the fitted maximal effect
Method in brief: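 ERR cells, 2,000/well; 6 h settle at 37 C/5% CO2; pin-tool compound transfer in DMSO; 17.5 h at 37 C; CellTiter-Fluor, 30 min; fluorescence intensity.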

[2] = molecular target: Luciferin 4-monooxygenase (Photinus pyralis) (UniProt P08659); test: qHTS assay to identify small molecule inhibitors of firefly luciferase (AID 1224835); further: nearly all actives have a fitted effect of over 25% in size; further: potency means the concentration at half of the fitted maximal effect
Method in brief: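 Biochemical qHTS: compounds run as interplate titrations against purified firefly enzyme, with D-luciferin and ATP each at its KM concentration. Light output recorded by CCD imaging.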

[3] = qHTS assay to identify small molecule agonists of the constitutive androstane receptor (CAR) signaling pathway - cell viability counter screen (AID 1224836); further: nearly all actives have a fitted effect of over 45% in size; further: potency means the concentration at half of the fitted maximal effect
Method in brief: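 Double-stable HepG2 hepatoma cells (hCAR plus CYP2B6-2.2kb) are treated for 23 h at 37 C with test compounds in 15-point concentration series. PK11195 at 0.75 uM final is co-added. Cell viability is quantified by CellTiter-Fluor.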

[4] = qHTS assay to identify small molecule antagonists of the constitutive androstane receptor (CAR) signaling pathway - cell viability counter screen (AID 1224837); further: nearly all actives have a fitted effect of over 45% in size; further: potency means the concentration at half of the fitted maximal effect
Method in brief: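 Viability was measured with CellTiter-Fluor in a HepG2 line carrying stably transfected hCAR and a CYP2B6-2.2kb construct. Cells were exposed for 23 hr at 37 C to 15 compound concentrations with 50 nM CITCO as agonist.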

[5] = molecular target: Nuclear receptor subfamily 1 group I member 3 (Homo sapiens) (UniProt Q14994); test: qHTS assay to identify small molecule antagonists of the constitutive androstane receptor (CAR) signaling pathway (AID 1224838);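 further: HepG2 cells stably expressing hCAR with CYP2B6 luciferase reporter stimulated by CITCO; nearly all actives have a fitted effect of over 40% in size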; further: potency means the concentration at half of the fitted maximal effect
Method in brief: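 Antagonist mode used CITCO at a final 50 nM to activate CAR in human hepatoma HepG2 cells carrying stable hCAR and a 2.2 kb CYP2B6 promoter-luciferase construct. Compounds were tested at 15 concentrations over 24 h, with luminescence as the end point.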

[6] = molecular target: Nuclear receptor subfamily 1 group I member 3 (Homo sapiens) (UniProt Q14994); test: qHTS assay to identify small molecule agonists of the constitutive androstane receptor (CAR) signaling pathway (AID 1224839); further: nearly all actives have a fitted effect of over 15% in size; further: potency means the concentration at half of the fitted maximal effect
Method in brief: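 Readout: firefly luciferase luminescence via ONE-Glo. System: HepG2 double-stable for hCAR and CYP2B6-2.2kb. Conditions: 15-point compound titration, PK11195 at 0.75 uM final, 24 h incubation.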

[7] = qHTS assay to identify small molecule antagonists of the estrogen related receptor signaling pathway with the pleiotropic PPARgamma coactivator (PGC) from Tox21 10K library - cell viability counter screen (AID 1224840; active means well fitted cell-killing curve with a large enough effect in the repeat runs, not every such curve was filed as active; further: nearly all actives have a fitted effect of over 40% in size; further: potency means the concentration at half of the fitted maximal effect)
Method in brief: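 Multiplexed viability counter screen in the PGC/ERR cell line: cells treated with DMSO-dissolved compounds for 17.5 hours at 37 C, then viability measured as CellTiter-Fluor fluorescence.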

[8] = qHTS assay to identify small molecule antagonists of the estrogen related receptor signaling pathway with the pleiotropic PPARgamma coactivator (PGC) from Tox21 10K library (AID 1224841; call rule not given here; further: actives are mostly falling curves and most rising ones were filed inactive; nearly all actives have a fitted effect of over 50% in size; further: potency means the concentration at half of the fitted maximal effect)
Method in brief: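 Steps: plate 2,000 PGC/ERR cells per well; incubate 6 h at 37 C with 5% CO2; transfer compounds from DMSO stocks by pin tool; incubate 18 h at 37 C; add One-Glo; measure luminescence 30 min later.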

[9] = qHTS assay to identify small molecule agonists of the estrogen related receptor signaling pathway with the pleiotropic PPARgamma coactivator (PGC) from Tox21 10K library (AID 1224842); further: nearly all actives have a fitted effect of over 15% in size; further: potency means the concentration at half of the fitted maximal effect
Method in brief: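 PGC/ERR reporter cell line, 2,000 cells per well, incubated 6 h at 37 C before 23 nL compound in DMSO was added. After 18 h at 37 C, One-Glo luminescence read following 30 min at room temperature.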

[10] = qHTS assay to identify small molecule agonists of the hypoxia (HIF-1) signaling pathway - cell viability counter screen (AID 1224844; calls by dose curve; further: nearly all actives have a fitted effect of over 50% in size; further: potency means the concentration at half of the fitted maximal effect)
Method in brief: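 Cytotoxicity was measured in parallel with the HRE-driven beta-lactamase readout: after 17 hrs of compound exposure at 37C, HRE-bla ME-180 cells received CellTiter-Glo and luminescence was recorded 30 min later.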

[11] = qHTS assay to identify small molecule agonists of H2AX (AID 1224845; active means well fitted activation curve with a large enough effect in the signal ratio in the repeat runs, not every such curve was filed as active; the % refers to the signal ratio)
Method in brief: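 Wild-type CHO-K1 cells, plated overnight, exposed 3hr at 37C to 15 concentrations (0.76% DMSO final). Lysed, then HTRF anti-pH2AX (S139) cryptate and anti-H2AX-d2 antibodies, 24 hr room temperature; 665/620 nm emission read.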

[12] = qHTS assay to identify small molecule agonists of H2AX - cell viability counter screen (AID 1224847; calls by dose curve; further: top concentration of the series differs between compounds; nearly all actives have a fitted effect of over 30% in size)
Method in brief: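 For this counter screen, overnight-attached CHO-K1 cells received test compounds (15 concentrations, 0.76% DMSO final); 3 hr later at 37C, CellTiter-Glo reagent was added and luminescence recorded after 30 min at room temperature.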

[13] = qHTS assay to identify small molecule antagonists of the estrogen related receptor (ERR) signaling pathway from Tox21 library (AID 1224848); further: nearly all actives have a fitted effect of over 50% in size; further: potency means the concentration at half of the fitted maximal effect
Method in brief: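 Quantitative high-throughput format: ERR reporter cells (2,000/well) pre-incubated 6 h, treated 18 h at 37 C with compounds in DMSO alongside positive and negative controls, then read by ONE-Glo luminescence.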

[14] = qHTS RealTime-Glo MT Cell Viability Assay in HepG2 cells - 24 hour (AID 1224867); further: nearly all actives have a fitted effect of over 50% in size; further: potency means the concentration at half of the fitted maximal effect
Method in brief: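 Cell number in HepG2 cultures estimated from NanoLuc luminescence generated by metabolic reduction of a prosubstrate by living cells. The homogeneous, nonlytic format allowed repeated reads at 0, 8, 16, 24, 32 and 40 h of compound exposure.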

[15] = qHTS RealTime-Glo MT Cell Viability Assay in HEK293 cells - 32 hour (AID 1224868); further: nearly all actives have a fitted effect of over 50% in size; further: potency means the concentration at half of the fitted maximal effect
Method in brief: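 Homogeneous bioluminescent viability format in HEK293 cells (600 cells/well). Following 5 h at 37 C/5% CO2, 23 nL compound was pintooled; the signal was measured repeatedly during 40 h incubation.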

[16] = qHTS assay to identify small molecule agonists of the estrogen related receptor signaling pathway with the pleiotropic PPARgamma coactivator (PGC) (AID 1224823)
Method in brief: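 Luminescence from One-Glo reagent (30 min, room temperature) was read after 18 h compound treatment at 37 C of PGC/ERR cells plated 6 h beforehand; compounds delivered in DMSO by pin tool.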

[17] = qHTS assay to identify small molecule agonists of the estrogen related receptor (ERR) signaling pathway from Tox21 library (AID 1224849; calls by dose curve; further: nearly all actives have a fitted effect of over 15% in size); settings: ERR reporter cell line, ONE-Glo luciferase, 18 h; at 92.4 µM (top of the series) unless noted
Method in brief: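 Cells carrying the ERR reporter were plated and allowed to settle for 6 h, exposed to library compounds for 18 h at 37 C, then lysed with ONE-Glo and luminescence measured.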

[18] = A CellTox Green Cytotoxicity Assay to monitor cytotoxicity in HEK293 cells - 0 hour (AID 1224869); further: nearly all actives have a fitted effect of over 50% in size
Method in brief: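 Cells (HEK293, 600/well) and dye reagent are dispensed together. After 5 h at 37 C, 23 nL compound is pinned in. Plates stay at 37 C for 40 h with fluorescence read at 0h, 8h, 16h, 24h, 32h and 40h.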

[19] = molecular target: Thyrotropin receptor (Homo sapiens) (UniProt P16473); test: qHTS assay to identify small molecule agonists of the thyroid stimulating hormone receptor (TSHR) signaling pathway (AID 1224843; calls by dose curve; further: nearly all actives have a fitted effect of over 45% in size)
Method in brief: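 Agonist-mode screen: TSHR HEK293 cells received test chemicals for half an hour at room temperature, then HTRF cAMP detection reagents for one hour prior to fluorescence measurement. Each chemical ran as a 15-concentration series, triplicated.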

[20] = qHTS assay to identify small molecule agonists of the hypoxia (HIF-1) signaling pathway (AID 1224846; active means well fitted activation curve with a large enough effect in the signal ratio in the repeat runs, not every such curve was filed as active; the % refers to the signal ratio)
Method in brief: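 Compounds from the Tox21 10K library, dissolved in DMSO, are tested for induction of a hypoxia response element–controlled beta-lactamase reporter in ME-180 cells. Exposure lasts 17 hrs at 37C after a 5 hr settling period, followed by CCF4-AM FRET substrate.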

Sequence of Nuclear receptor subfamily 1 group I member 3 (Homo sapiens) (Q14994 whole entry, looked up): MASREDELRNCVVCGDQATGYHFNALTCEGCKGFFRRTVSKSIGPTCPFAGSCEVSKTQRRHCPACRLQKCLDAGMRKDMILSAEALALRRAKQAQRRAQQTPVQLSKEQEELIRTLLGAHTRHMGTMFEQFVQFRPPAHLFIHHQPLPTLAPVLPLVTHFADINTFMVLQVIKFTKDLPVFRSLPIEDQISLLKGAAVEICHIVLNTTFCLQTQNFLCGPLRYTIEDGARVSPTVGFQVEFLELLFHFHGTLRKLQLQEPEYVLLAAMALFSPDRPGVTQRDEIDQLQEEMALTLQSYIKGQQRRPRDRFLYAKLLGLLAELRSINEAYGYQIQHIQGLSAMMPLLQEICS
Sequence of Luciferin 4-monooxygenase (Photinus pyralis) (P08659 whole entry, looked up): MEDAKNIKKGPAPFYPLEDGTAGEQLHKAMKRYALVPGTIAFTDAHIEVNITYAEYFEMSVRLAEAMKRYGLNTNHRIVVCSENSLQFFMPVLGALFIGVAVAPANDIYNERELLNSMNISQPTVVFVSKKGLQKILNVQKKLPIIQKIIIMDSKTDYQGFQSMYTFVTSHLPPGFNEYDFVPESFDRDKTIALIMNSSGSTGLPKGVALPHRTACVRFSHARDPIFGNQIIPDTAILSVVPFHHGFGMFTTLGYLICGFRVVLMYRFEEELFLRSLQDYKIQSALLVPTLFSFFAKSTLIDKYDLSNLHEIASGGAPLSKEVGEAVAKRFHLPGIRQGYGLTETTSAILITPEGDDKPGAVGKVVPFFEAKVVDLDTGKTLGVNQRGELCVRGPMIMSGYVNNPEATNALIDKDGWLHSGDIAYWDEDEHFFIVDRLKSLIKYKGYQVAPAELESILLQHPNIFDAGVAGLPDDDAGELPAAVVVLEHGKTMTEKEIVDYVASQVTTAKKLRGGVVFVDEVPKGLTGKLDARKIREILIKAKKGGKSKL
Sequence of Thyrotropin receptor (Homo sapiens) (P16473 whole entry, looked up): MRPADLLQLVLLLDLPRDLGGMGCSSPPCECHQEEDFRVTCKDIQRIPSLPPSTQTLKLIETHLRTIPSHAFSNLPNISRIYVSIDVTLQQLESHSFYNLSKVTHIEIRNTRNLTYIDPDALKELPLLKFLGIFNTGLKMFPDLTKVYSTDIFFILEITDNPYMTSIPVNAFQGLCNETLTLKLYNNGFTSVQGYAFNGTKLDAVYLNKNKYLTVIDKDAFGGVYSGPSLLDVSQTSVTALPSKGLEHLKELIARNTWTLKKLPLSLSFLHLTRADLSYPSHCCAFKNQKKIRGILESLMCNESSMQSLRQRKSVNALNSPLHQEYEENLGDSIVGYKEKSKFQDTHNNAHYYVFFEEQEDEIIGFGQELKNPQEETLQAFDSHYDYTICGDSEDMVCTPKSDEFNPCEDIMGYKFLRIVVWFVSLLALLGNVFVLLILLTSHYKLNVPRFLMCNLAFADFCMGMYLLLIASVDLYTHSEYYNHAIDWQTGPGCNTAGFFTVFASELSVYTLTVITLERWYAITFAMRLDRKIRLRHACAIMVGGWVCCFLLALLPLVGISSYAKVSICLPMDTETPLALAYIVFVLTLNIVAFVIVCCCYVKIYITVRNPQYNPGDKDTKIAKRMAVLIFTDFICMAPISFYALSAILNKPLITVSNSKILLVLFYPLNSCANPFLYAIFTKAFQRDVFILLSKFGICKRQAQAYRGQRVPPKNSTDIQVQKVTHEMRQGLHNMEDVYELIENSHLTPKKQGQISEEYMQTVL

| SMILES | Potency [1] | Potency [2] | Potency [3] | Potency [4] | Potency [5] | Potency [6] | Potency [7] | Potency [8] | Potency [9] | Potency [10] | Potency [11] | Potency [12] | Potency [13] | Potency [14] | Potency [15] | outcome [16] | activity change, positive = activation [17] | Potency [18] | Potency [19] | outcome [20] |
| --- | --- | --- | --- | --- | --- | --- | --- | --- | --- | --- | --- | --- | --- | --- | --- | --- | --- | --- | --- | --- |
| C=C(C)C(=O)OCCOCCOC(=O)C(=C)C | inactive | inactive | inactive | inactive | inactive | inactive | inactive | inactive | inactive | inactive | inactive | inactive | inactive | inactive | inactive | – | – | – | – | – |
| CN(C)CCC=C1c2ccccc2C=Cc2ccccc21 | – | inactive | inactive | – | inactive | inactive | – | inactive | inactive | inactive | inactive | inactive | inactive | inactive | – | inactive | -12.5% [at 42.5 µM] | inactive | – | – |
| CN1C[C@H](C(=O)N[C@]2(C)O[C@@]3(O)[C@@H]4CCCN4C(=O)[C@H](Cc4ccccc4)N3C2=O)C[C@@H]2c3cccc4[nH]cc(c34)C[C@H]21 | 26.6 µM (active) | inactive | – | – | – | inactive | – | inactive | inactive | 12 µM (active) | – | – | 29.8 µM (active) | – | 21.3 µM (active) | inactive | – | inactive | – | – |
| O=C1c2ccccc2C(=O)C1c1ccc(Br)cc1 | inactive | 3.47 µM (active) | inactive | inactive | inactive | 29.8 µM (active) | inactive | inactive | 13.3 µM (active) | inactive | – | inactive | inactive | inactive | inactive | – | 99.8% [at 42.5 µM] (active) | – | inactive | inactive |
| Cc1ccc(OC(=O)c2ccccc2O)cc1 | inactive | 6.33 µM (active) | inactive | inactive | inactive | inactive | inactive | inactive | – | inactive | – | – | inactive | inactive | inactive | – | 2.99% | inactive | – | – |
| Cc1ccccc1N=C(N)Nc1ccccc1C | inactive | inactive | inactive | inactive | inactive | inactive | inactive | inactive | inactive | – | inactive | – | inactive | inactive | inactive | – | -3.25% | – | – | inactive |
| c1ccc(C[n+]2cccc3ccccc32)cc1 | inactive | inactive | inactive | inactive | inactive | inactive | inactive | 24.3 µM (active) | inactive | inactive | inactive | inactive | 48.6 µM (active) | inactive | inactive | – | -48.3% | inactive | inactive | inactive |
| OCCN1CCN(CCCN2c3ccccc3Sc3ccc(Cl)cc32)CC1 | 26.6 µM (active) | inactive | 29.8 µM (active) | 29.8 µM (active) | – | inactive | – | inactive | – | 15.1 µM (active) | inactive | – | 29.8 µM (active) | 23.9 µM (active) | 23.9 µM (active) | inactive | – | inactive | inactive | – |
| NC(=O)c1ccncc1 | inactive | inactive | inactive | inactive | inactive | inactive | inactive | inactive | inactive | inactive | inactive | inactive | inactive | inactive | inactive | – | 6.51% | – | inactive | inactive |
| CCCCCC#CC(=O)OC | inactive | inactive | inactive | inactive | inactive | inactive | inactive | inactive | inactive | inactive | inactive | inactive | inactive | inactive | – | – | – | – | inactive | inactive |
| CC(=O)N/N=C/c1ccc([N+](=O)[O-])o1 | inactive | inactive | inactive | inactive | inactive | inactive | inactive | inactive | inactive | – | – | – | inactive | inactive | inactive | – | -10.2% [at 42.5 µM] | inactive | – | – |
| CC(C)C[C@H](NC(=O)[C@H](CCc1ccccc1)NC(=O)CN1CCOCC1)C(=O)N[C@@H](Cc1ccccc1)C(=O)N[C@@H](CC(C)C)C(=O)[C@@]1(C)CO1 | 0.133 µM (active) | inactive | 0.376 µM (active) | 0.422 µM (active) | 0.119 µM (active) | inactive | 3.35 µM (active) | 0.0841 µM (active) | inactive | 0.213 µM (active) | inactive | inactive | 0.0596 µM (active) | 0.0674 µM (active) | 0.0379 µM (active) | – | -67.1% [at 42.5 µM] | inactive | inactive | inactive |
| C=CC(C)(CCC=C(C)C)OC(=O)CC(C)C (stereo not given) | inactive | inactive | inactive | inactive | inactive | inactive | inactive | – | – | inactive | inactive | inactive | – | inactive | inactive | – | – | – | inactive | – |
| c1csc(SSc2cccs2)c1 | 54.5 µM (active) | 22.4 µM (active) | 54.5 µM (active) | 48.6 µM (active) | 43.3 µM (active) | inactive | – | – | inactive | – | – | inactive | 61.1 µM (active) | – | – | – | -56.7% | inactive | inactive | inactive |
| Brc1cc(Br)c(Oc2cc(Br)c(Br)cc2Br)cc1Br | inactive | inactive | inactive | inactive | inactive | inactive | inactive | – | – | 21.3 µM (active) | inactive | inactive | – | inactive | inactive | – | – | – | inactive | inactive |
